This is a sample that favours compounds with a hit; in the whole collection about 6.2% have one here.
HT1080NT lethal – kills 2HG-producing HT-1080-NT fibrosarcoma cells | HT-1080-NT fibrosarcoma viability, CellTiter-Glo ATP luminescence, 48 h | Potency, µM (highest dose often 46.1 µM), for the others: at the top dose activity, negative = less viability, actives largely listed as cytotoxic | hit rate 1.6% among 360,000;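 also: NT is the 2HG producing partner of a matched IDH1 knockdown line; 0% = DMSO-treated cells and -100% = media-only wells without cells; nearly all actives have a fitted effect of over 55% in size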
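Fibrosarcoma NT cells, 750 per well in 5% FBS RPMI, were exposed to compound for 48 hours. Viability: CellTiter-Glo luminescence.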
KB-V1 cytotox – kills drug-selected multidrug resistant KB-V1 cells; KB-V1 MDR cells viability, CellTiter-Glo, 72 h; Potency, µM (titrated, usually from 46.1 µM), most hits filed as cytotoxic; hit rate 3.4% among 400,000; AID 1347076; also: % is scaled to controls: 0 for no effect and ±100 for the full control effect; nearly all actives have a fitted effect of over 60% in size
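Readout: CellTiter-Glo luminescence, 10 min after addition. Cells: KB-V1 MDR subline, 72 h at 37 degrees C with compound. Analysis: corrected, normalized data fitted to concentration-effect curves.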
ATXN2 expr inh – reduces ATXN2 reporter expression in HEK-293 cells | HEK-293 ATXN2-luciferase reporter, luminescence, 24 h | Potency, µM (highest dose often 57 µM), without a hit: at the highest dose activity change, negative = inhibition, most hits filed as inhibitors | hit rate 0.72% among 360,000 | AID 1745845; also: % is scaled to controls: 0 for no effect and ±100 for the full control effect; nearly all actives have a fitted effect of over 55% in size
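ATXN2-luciferase reporter cells (luciferase flanked by upstream and downstream ATXN2 gene portions) were treated 24 h at 37 °C with compounds at up to 57 uM. SteadyGlo luminescence gave expression; GF-AFC fluorescence gave viability.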
S2 tox – viability counter-screen for ATXN expression inhibitors | S2 cells (HEK-293 line with an ATXN2-luciferase reporter) viability, CellTiter-Fluor protease fluorescence, 24 h | Potency, µM (top dose mostly 56.7 µM), hits mostly cytotoxic | hit rate 0.49% among 400,000 | AID 651635; also: nearly all actives have a fitted effect of over 40% in size
KB-3-1 cytotox – KB-3-1 parental cell cytotoxicity; Potency, µM (series often up to 46.1 µM), usual class: cytotoxic; hit rate 1.4% among 400,000; KB-3-1 viability, CellTiter-Glo ATP luminescence, 72 h; AID 1347075; also: % is scaled to controls: 0 for no effect and ±100 for the full control effect; nearly all actives have a fitted effect of over 60% in size
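Here the drug-naive KB-3-1 line serves as comparator for MDR sub-line selectivity; cells received compound titrations, 72 h at 37 °C, then CellTiter-Glo readout.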
HT1080 IDH1KD tx – HT-1080 IDH1 knockdown cell toxicity (counter line) | HT-1080 IDH1 knockdown viability, ATP luminescence, 48 h | Potency, µM (doses to about 46.1 µM), without a hit: top-dose activity, negative = toxicity, hits mostly cytotoxic | hit rate 2% among 360,000 | AID 686971;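 also: 0% = DMSO wells and -100% = cell-free medium wells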
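% activity derives from luminescence (CellTiter-Glo), normalised to DMSO and no-cell wells. HT-1080-IDH1KD cells, 750/well, had 48 h compound exposure at 37 °C.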
* marks the source's active call; other numbers are inactive results; i = inactive; ? = inconclusive; · = no result shown. Calls follow the shape of the dose curve; as a rule, active = well fitted curve in the direction sought with a large enough effect; inconclusive = small, poorly fitted or top-dose-only effect, or another doubt; inactive = no such curve, though single readings can be large; an effect the other way counts as inactive or inconclusive. Potency is read from the fitted curve at half-maximal effect.

SMILES | HT1080NT lethal | KB-V1 cytotox | ATXN2 expr inh | S2 tox | KB-3-1 cytotox | HT1080 IDH1KD tx
COc1ccc(NC(=O)C2(C)Cc3c(-c4cccc(NC(C)=O)c4)ccnc3O2)cn1 (stereo not drawn) | ? | i | -16.3% | ? | 2.06µM* | ?
COc1ccc(C(=O)NCc2ccc3c(c2)OCO3)cc1S(=O)(=O)N(C)Cc1ccccc1 | -8.7% | 9.2µM* | -3.8% | i | i | -10.0%
COc1ccc(C(=O)Nc2nc(-c3nnn(-c4cc(OC)ccc4OC)c3C)ns2)cc1 | · | i | -13.3% | i | i | ·
COC(=O)c1c[nH]c2c1-c1cc(C(=O)OCc3ccccc3)n(S(=O)(=O)c3ccc(C)cc3)c1C(=O)C2=O | ? | 5.8µM* | ? | ? | 2.91µM* | 20.6µM*
CCN(c1cccc(C)c1)S(=O)(=O)c1ccc2c(c1)CCN2C(C)=O | ? | 23.1µM* | ? | ? | ? | ?
Nc1nc(=S)c2ncn([C@@H]3O[C@H](CO)[C@@H](O)[C@H]3O)c2[nH]1 | 1.46µM* | 0.92µM* | ? | i | ? | 0.92µM*
CN(C)c1cccc(-c2nnc(N3CCC(C(N)=O)CC3)s2)c1 | · | i | · | · | i | ·
Cc1ccc2c(c1)nnn2C1CCN(S(=O)(=O)c2ccc(C(=O)NC3CCCC3)cc2)CC1 | -3.8% | ? | -16.3% | i | i | -7.3%
CCN(CC(=O)NC(C)C)Cc1nc2c(Br)cc(Br)cc2c(=O)[nH]1 | -29.1% | 9.2µM* | · | i | i | -1.5%
COc1ccc(-c2sc3cc(OC)ccc3c2-c2ccc(OCCN3CCCCC3)cc2)cc1 | 20.6µM* | ? | 22.4µM* | · | ? | 16.4µM*
CCN(CC)CCOc1cccc(C(C)C)c1 | 23.6% | i | -0.1% | i | i | 16.4%
CCOC(=O)Cn1nc(Cc2ccccc2)c2ccccc2c1=O | -5.2% | i | -1.0% | i | i | -3.2%
COc1cc2oc(=O)cc(-c3ccc(-c4ccc(N(C)C)cc4)cc3)c2c(OC)c1OC | -2.1% | i | -0.9% | · | i | -5.1%
CN(C)c1ccc(/C=C/c2cc[n+](C)c3ccc4ccccc4c23)cc1 | · | ? | · | · | 0.92µM* | ·
COCCNC(=O)CCn1c(=O)c2cc(OC)c(OC)cc2n(CC(=O)Nc2ccccc2OC)c1=O | · | i | 6.0% | i | i | ·
Cc1ccc(C)c(-c2nnc(NC(=O)C3=COCCO3)o2)c1 | -18.9% | i | -8.4% | i | i | -18.3%
CCOC(=O)N1CCN(S(=O)(=O)c2ccc(C(=O)N(CCCN(C)C)c3nc4ccc(CC)cc4s3)cc2)CC1 | ? | i | ? | i | i | 16.4µM*
CCCCCC(=O)N1C[C@H](n2cc(-c3ccc(F)cc3)nn2)[C@@H](O)C[C@@H]1c1ccc(Cl)cc1 | 16.4µM* | ? | ? | ? | ? | ?
S=C(NCc1cccs1)Nc1ccccc1Cl | -0.1% | 25.9µM* | 7.8% | i | i | 5.2%
O=c1[nH]c(=S)[nH]c2nc[nH]c12 | · | ? | · | · | i | ·
O=C(CN1C(=O)c2ccccc2S1(=O)=O)c1ccc(Cl)cc1Cl | 9.9% | i | 2µM* | i | i | -0.3%
N=C1/C(=C/c2cccs2)C(=O)N=C2SN=C(SCc3ccccc3)N12 | -1.6% | 23.1µM* | 3.3% | i | ? | -10.3%
COc1ccccc1N1CCN(C(=O)c2c(-c3c(F)cccc3Cl)noc2C)CC1 | ? | ? | -21.3% | i | ? | ?
Cc1ccccc1OCc1nc2ccccc2c(=O)n1/N=C/c1cn[nH]c1-c1ccc(Br)cc1 | -2.5% | 7.31µM* | -15.1% | i | ? | -2.7%
O=C(Nc1ccc(-c2cn3ccccc3n2)cc1)c1ccco1 | ? | 10.3µM* | 8.6% | i | i | ?
COc1cc(/C=N/NS(=O)(=O)c2ccc(C)cc2)ccc1OCc1ccc(C(=O)O)cc1 | -2.9% | i | 2.1% | i | i | 4.6%
